Hits are enriched below; roughly 7.6% of the tested compounds scored in any of these assays.
KCNH2 3.1 block = inhibitors of human KCNH2 3.1 potassium channel isoform. U2OS KCNH2 3.1, thallium flux FluxOr; active compounds read low. activity change, % (tested at about 1.8 µM). 340,000 tested, 0.95% active. AID 720553;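 active = maximum activity change below -70%; inconclusive = maximum activity change from -70% to -50%; inactive = maximum activity change above -50%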;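 note: thallium influx rate constant from kinetic fluorescence after stimulation buffer; % is set by controls: 0 for no effect and ±100 for the full control effect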
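Steps: virus added to U2OS suspension (4 h, RT, dark); medium with 10% FBS added, cells plated, 37 C overnight; FluxOr/Red40 loading buffer 45 min RT; stimulation buffer, 2 min kinetic read; rate constant normalized.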
KB-V1 MDR tox = kills drug-selected multidrug resistant KB-V1 cells; KB-V1 MDR cells viability, CellTiter-Glo, 72 h; AID 1347076; Potency, µM (top dose mostly 46.1 µM), actives largely listed as cytotoxic; 400,000 tested, 3.4% active; note: potency is the fitted concentration of half-maximal effect; % is set by controls: 0 for no effect and ±100 for the full control effect; nearly all actives have a fitted effect of over 60% in size
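Cells of the MDR subline KB-V1 are plated, dosed with compound at multiple concentrations, and incubated 72 h at 37 degrees C; CellTiter-Glo is then added and luminescence read after 10 min.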
KB-3-1 cytotox = KB-3-1 parental cell cytotoxicity | KB-3-1 viability, CellTiter-Glo ATP luminescence, 72 h | Potency, µM (highest dose often 46.1 µM), actives largely listed as cytotoxic | 400,000 tested, 1.4% active | AID 1347075; note: potency is the fitted concentration of half-maximal effect; % is set by controls: 0 for no effect and ±100 for the full control effect; nearly all actives have a fitted effect of over 60% in size
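Cells are dispensed, compounds pinned in, plates held at 37 °C for 72 h, then CellTiter-Glo is added and luminescence read after 10 minutes. Cell line: parental KB-3-1 in phenol-red-free DMEM, 10% FBS.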
KCNH2 WT inh = blocks the wildtype human KCNH2 potassium channel; activity change, % at 1.84 µM; 340,000 tested, 0.37% active; Q12809; U2OS, BacMam KCNH2, thallium flux FluxOr; active compounds read low;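 active = maximum activity change below -70%; inconclusive = maximum activity change between -70% and -50%; inactive = maximum activity change above -50%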; note: % is set by controls: 0 for no effect and ±100 for the full control effect
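U2OS cells were transduced with wild-type KCNH2 virus (2.03 x 10^8 / mL) for 4 h at room temperature, then cultured overnight at 37 C. Thallium flux was read with FluxOr dye. Rate constants were normalized to DMSO controls.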
MCF10A rereplic = DNA re-replication induction in MCF 10a cells. MCF 10A DNA re-replication, Hoechst nuclear intensity, 48 h. Potency, µM (highest dose often 46.1 µM), inactives show at the top dose activity, positive = re-replication, hits mostly activators. 350,000 tested, 2.9% active; note: potency is the fitted concentration of half-maximal effect; % of control where 0% means no effect; nearly all actives have a fitted effect of over 50% in size
SW480 rerep = inducers of DNA re-replication in SW480 colon cancer cells; AID 624297; 340,000 tested, 1.8% active; Potency, µM (titrated, usually from 46.1 µM), without a hit: at the highest dose re-replication activation, hits mostly activators; SW480 DNA re-replication, Hoechst DNA content imaging, 48 h; note: potency is the fitted concentration of half-maximal effect; % of control where 0% means no effect; nearly all actives have a fitted effect of over 55% in size
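First, 250 cells per well were seeded. Next, compound or vehicle (23 nL) was pinned in, plates sat 48 hr at 37 C. Finally Hoechst was added for 40 min before fluorescence scanning.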
* hit, by the source's call; i = inactive; ? = inconclusive; . = not tested or not shown; ! = repeats disagree. Unless noted, calls come from the whole dose curve; as a rule, active = well fitted curve in the direction sought with a large enough effect; inconclusive = small, poorly fitted or top-dose-only effect, or another doubt; inactive = no such curve, though single readings can be large; an effect the other way counts as inactive or inconclusive.

SMILES	KCNH2 3.1 block	KB-V1 MDR tox	KB-3-1 cytotox	KCNH2 WT inh	MCF10A rereplic	SW480 rerep
Cc1cc(/C=C(\C#N)C(=O)Nc2ccccc2)c(C)n1-c1ccc(F)cc1	.	i	i	.	.	.
COc1cccc(C2=CC(=O)C[C@H](c3ccc(Cl)cc3)C2)c1OC	-129*	i	i	1	23µM*	0%
COc1cc2c(NC3CCN(C(C)C)CC3)nc(N3CCCN(C)CC3)nc2cc1OCCOCCN(C)C	.	i	?	.	.	.
CC(NC(=O)c1ccc([N+](=O)[O-])o1)C1CC2CCC1C2 (stereo not drawn)	14	?	?	0	12µM*	10µM*
CCN(CC)c1ccc2c(C)c(-c3ccc(N)cc3)c(=O)oc2c1	-1	i	?	13	3.7µM*	8.2µM*
COc1ccc(/C=N/NC(=O)c2ccccc2F)cc1CN1CCN(c2ccc(F)cc2)CC1	-105*	i	i	?	15%	5%
CC(C)C1C(C#N)=C(N)Oc2n[nH]c(-c3cccs3)c21 (stereo not drawn)	-21	i	i	-11	1%	-6%
O=Cc1cc2c3c(c1)CCCN3CCC2	.	i	i	.	.	.
O=C(NCc1ccc(F)cc1)C(=O)NCC1CCCN1S(=O)(=O)c1ccccc1 (stereo not drawn)	-2	?	i	-6	8%	-1%
COc1ccc(-c2cc(=O)oc3cc(O)ccc23)cc1	4	i	i	2	7%	?
Cc1ccc(C)c(NC(=O)CSc2nnc(-c3cc(C)[nH]n3)n2N)c1	14	i	i	-3	?	14%
COc1ccc(C(=O)NCc2nnc(SCC(=O)N3CCCc4ccccc43)o2)cc1OC	3	i	i	-12	0%	-8%
Cc1c(C(=O)NCc2cccc(Cl)c2)sc(=O)n1Cc1cccc(F)c1	.	18µM*	i	.	.	.
CCOC(=O)c1[nH]c(CSc2nnc(-c3ccc(OC)cc3)o2)c(C(=O)OCC)c1C	6	?	i	10	16µM*	9%
COc1ccc(Nc2ccnc3ccccc23)cc1	-2	?	i	-2	18%	-3%
COc1ccc(NC(=O)c2c(-c3ccc(C)cc3)nnc3ccccc23)cc1Cl	.	i	i	.	.	.
CCOC(=O)c1c(C)[nH]c(C)c1S(=O)(=O)N1CCC(C(=O)Nc2ccc(C)cn2)CC1	.	i	i	.	.	.
CCOc1ccc(CN(C)C(C)C(=O)Nc2ccc([N+](=O)[O-])cc2Cl)cc1OC (stereo not drawn)	?	i	i	-39	-11%	-6%
Oc1ccc(Br)cc1-c1cc(-c2ccccc2Cl)[nH]n1	2	?	?	3	25%	5.2µM*
CC1Cc2ccccc2N1C(=O)CSc1nnc(-c2ccc(S(=O)(=O)N3CCCC3)cc2)o1 (stereo not drawn)	-1	2.1µM*	i	-4	2%	1%
CC1CCN(S(=O)(=O)c2ccc(NC(=O)[C@@H]3CCCN3C(=O)c3cccs3)cc2)CC1	-13	21µM*	i	0	12%	10%
COc1cc2ccccc2cc1C(=O)N/N=C/c1cccnc1	7	?	16µM*	31	-2%	1%
COc1cc(/C=N/NC(=O)c2ccc(CN3c4cccc5cccc(c45)S3(=O)=O)cc2)cc(OC)c1O	-26	i	i	-2	16µM*	17%
COc1ccccc1N1CCN(S(=O)(=O)c2ccc([N+](=O)[O-])cc2)CC1	3	i	i	13	.	.
CCOC(=O)C1(C)CCN1C(=O)c1ccc(C#N)cc1 (stereo not drawn)	.	i	i	.	.	.
SMILES	KCNH2 3.1 block	KB-V1 MDR tox	KB-3-1 cytotox	KCNH2 WT inh	MCF10A rereplic	SW480 rerep
Cc1ccc(C(=O)N/C(=C\c2ccc(Cl)cc2)C(=O)NCCCN2CCOCC2)cc1	-103*	i	i	-141*	2%	5%
Cc1cc(-c2cc(-c3ccc(Cl)cc3)nc(N)c2C#N)co1	-7	i	i	-2	2.6µM*	7.3µM*
O=C(CSc1nc2c(c(=O)[nH]1)CCCC2)Nc1cccc(O)c1	.	i	i	.	.	.
Cc1cccc(C(=O)NCCc2nc3ccccc3n2Cc2ccc(Cl)cc2)c1	.	10µM*	?	.	.	.
O=C(CN(C1CCCCC1)S(=O)(=O)c1ccc(F)cc1)NCc1ccncc1	-9	8.2µM*	i	-12	-11%	-4%
COc1cc2nc(Nc3ccc(C)c(Cl)c3)nc(N)c2cc1OC	19	?	i	2	21µM*	21µM*
O=C(/C=C/[C@H]1O[C@@H](n2cnc3c(NC(=O)c4ccccc4)ncnc32)[C@H](O)[C@@H]1O)NCCCN1CCCC1=O	.	?	i	.	.	.
Cc1ccc(Cn2c(C(=O)NCc3ccccc3Cl)cc3sccc32)cc1	.	i	i	.	.	.
CCCCCCN1C[C@H](O)[C@@H](n2cc(-c3ccc(F)cc3)nn2)C[C@@H]1c1ccc(Cl)cc1	-45	?	18µM*	-10	.	.
CCCCC(=O)N(Cc1ccc(-c2ccccc2-c2nn[nH]n2)cc1)C(C(=O)O)C(C)C (stereo not drawn)	.	.	.	.	-1%	-5%
O=C(CSc1ccc2ccccc2n1)N1CCC(c2noc3ccc(F)cc23)CC1	16	9.2µM*	i	-3	?	9%
CCNc1nnc(-c2ccc(C)cc2)o1	-23	i	i	-6	0%	-2%
O=C1c2cccc3c([N+](=O)[O-])ccc(c23)C(=O)N1c1ccc(Cl)cn1	-35	i	i	?	?	4.1µM*
CCOC(=O)N1CCN(CC(=O)Nc2c(C(=O)OC)[nH]c3cc(C)ccc23)CC1	1	i	i	4	3%	-3%
Cc1ccc(NC(=O)Cn2nc(C)c(S(=O)(=O)N(C)C)c2C)cc1C	20	23µM*	i	2	5%	1%
CCOC(=O)c1ccc(NC(=O)c2cc3c(n(-c4ccc(C)cc4)c2=O)CC(C)(C)CC3=O)cc1	.	i	i	.	.	.
CCOc1cc(-c2c(C)c(CC)nc(N)c2C#N)ccc1O	-13	18µM*	?	-13	?	17%
CCN(CC)S(=O)(=O)c1ccc(NCCCn2ccnc2)c([N+](=O)[O-])c1	-8	?	?	-1	12%	0%
CCOC(=O)CNC(c1ccccc1)c1cc(Br)ccc1NC(=O)OCC (stereo not drawn)	-11	i	i	-1	19%	3%
Cc1nc2c(OCc3ccc(C#N)cc3)cccn2c1N(C)Cc1cccs1	.	15µM*	?	.	.	.
CCCCNc1c(-c2ccc(OC)c(SC3CCCCC3)c2)nc2cc(C)ccn12	?	?	?	3	?	24%
CCOc1ccc(C(=O)N2CCC3(CC2)NCCc2[nH]cnc23)cc1	-89*	i	i	-14	8%	-19%

Assay outcomes deposited in PubChem BioAssay by National Center for Advancing Translational Sciences (NCATS).
